EPAC2 antagonist – qHTS for Antagonist of cAMP-regulated guanine nucleotide exchange factor 2 (EPAC2): primary screen; Rap guanine nucleotide exchange factor 4 (Homo sapiens), Q8WZA2; EPAC2 GEF exchange of Rap1B-BODIPY-GDP, fluorescence; Potency, µM (doses to about 114 µM), inactives show at the top dose activity, negative = inhibition, usual class: inhibitors; hit rate 0.18% among 360,000; further: on the % scale 0 is the no-effect control and ±100 the full control effect; nearly all actives have a fitted effect of over 45% in size
BRCA1 expr act – qHTS Assay to Identify Small Molecule Activators of BRCA1 Expression; Potency, µM (top dose mostly 46.1 µM), for inactives: at the highest dose activation, usual class: activators; MCF7-BRCA1-FFLuc reporter, luminescence, 48 h; response scale: scaled: vehicle 0%, 10 µM genistein 100%; hit rate 1.1% among 380,000; further: nearly all actives have a fitted effect of over 80% in size
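Quantitative HTS in MCF7 cells stably reporting BRCA1 expression via firefly luciferase. Compound treatment lasts 48 h at 37 °C in phenol-red free MEM. Activation is expressed relative to genistein at 10 microM and DMSO.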
EPAC2 ag – qHTS for Agonist of cAMP-regulated guanine nucleotide exchange factor 4 (EPAC2): primary screen; Rap guanine nucleotide exchange factor 4 (Homo sapiens), Q8WZA2; Potency, µM (doses to about 154 µM), for the others: at the top dose activation, actives largely listed as activators; EPAC2 activation, biochemical qHTS; response scale: 100% = 6.5 mM cAMP response; hit rate 0.079% among 360,000; further: nearly all actives have a fitted effect of over 50% in size
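Nucleotide exchange monitored as fluorescence drop when BODIPY-GDP leaves Rap1B. Reaction: 100 nM EPAC2, 250 nM RAP1B-BODIPY-GDP, 50 uM GDP, room temperature, kinetic read over 30 min. Activity expressed relative to 6.5 mM cAMP.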
EPAC1 antagonist – qHTS for Antagonist of cAMP-regulated guanine nucleotide exchange factor 3 (EPAC1): primary screen. Rap guanine nucleotide exchange factor 3 (Homo sapiens), O95398. EPAC1 GEF assay, Rap1b-BODIPY-GDP exchange fluorescence. Potency, µM (titrated, usually from 115 µM), for inactives: at the top dose activity change, negative = inhibition, hits mostly inhibitors. hit rate 0.14% among 360,000. AID 720709, 2013;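 further: plate controls were vehicle for no effect and positive control for full effect; nearly all actives have a fitted effect of over 50% in size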
EPAC1 agonist – qHTS for Agonist of cAMP-regulated guanine nucleotide exchange factor 3 (EPAC1): primary screen; AID 720707, 2013; EPAC1 agonist qHTS, biochemical assay; response scale: 100% = response to 6.5 mM cAMP; Potency, µM (titrated, usually from 154 µM), for inactives: at the top dose activation, most hits filed as activators; hit rate 0.073% among 360,000; Rap guanine nucleotide exchange factor 3 (Homo sapiens), O95398; further: nearly all actives have a fitted effect of over 60% in size
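Compounds were pinned as a concentration titration into mixtures of EPAC1 (100 nM), BODIPY-GDP-loaded Rap1B (250 nM) and GDP (50 uM). After 5 min at room temperature, fluorescence was followed for 30 min; activity was scaled to 6.5 mM cAMP.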
USP1 inh – Inhibitors of USP1/UAF1: Primary Screen; Potency, µM (doses to about 57.1 µM), for inactives: at the top dose activity change, negative = inhibition, usual class: inhibitors; hit rate 0.23% among 390,000; recombinant USP1/UAF1, Ub-Rhodamine cleavage fluorescence; AID 743255, 2014; further: on the % scale 0 is the no-effect control and ±100 the full control effect; nearly all actives have a fitted effect of over 60% in size
Target sequence (O94782 whole entry, looked up): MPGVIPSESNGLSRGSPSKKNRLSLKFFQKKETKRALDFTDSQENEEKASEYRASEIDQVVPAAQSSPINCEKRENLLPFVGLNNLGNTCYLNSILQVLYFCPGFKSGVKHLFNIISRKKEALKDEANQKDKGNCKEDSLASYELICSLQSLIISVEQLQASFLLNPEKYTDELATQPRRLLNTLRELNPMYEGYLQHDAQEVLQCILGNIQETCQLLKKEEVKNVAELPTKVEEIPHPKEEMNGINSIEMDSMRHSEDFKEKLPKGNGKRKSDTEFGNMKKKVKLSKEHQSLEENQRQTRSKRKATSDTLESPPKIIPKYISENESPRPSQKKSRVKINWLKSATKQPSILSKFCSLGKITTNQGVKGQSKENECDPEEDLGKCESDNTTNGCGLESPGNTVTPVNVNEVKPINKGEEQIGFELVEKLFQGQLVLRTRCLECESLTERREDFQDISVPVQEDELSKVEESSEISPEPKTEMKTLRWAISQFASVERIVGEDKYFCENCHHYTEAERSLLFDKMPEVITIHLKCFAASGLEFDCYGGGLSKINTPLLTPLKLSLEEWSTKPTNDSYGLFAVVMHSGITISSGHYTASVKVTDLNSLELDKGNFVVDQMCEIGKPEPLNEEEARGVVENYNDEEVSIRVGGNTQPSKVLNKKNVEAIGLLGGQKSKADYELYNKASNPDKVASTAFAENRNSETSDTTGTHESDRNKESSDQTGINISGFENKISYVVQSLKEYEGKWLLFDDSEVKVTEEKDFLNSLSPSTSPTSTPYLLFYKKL
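High-throughput fluorogenic screen: 1nM USP1/UAF1 complex, Ub-Rho substrate 150nM final, 50mM HEPES pH 7.8 with 0.5mM EDTA, 0.1 mg/ml BSA, 1mM TCEP and 0.01% Tween-20.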
The depositor's hits bear a star; ? = inconclusive; nt = no result shown; [ ] = dose if it differs, or a comment. Sampled rows, rich in hits. Any-hit rate of the full collection: about 1.4%. The call rests on the fitted dose curve; in most records, active means well fitted curve in the direction sought with a large enough effect; inconclusive means small, poorly fitted or top-dose-only effect, or another doubt; inactive means no such curve, though single readings can be large; an effect the other way counts as inactive or inconclusive. Potency means the concentration at half of the fitted maximal effect.

SMILES	EPAC2 antagonist	BRCA1 expr act	EPAC2 ag	EPAC1 antagonist	EPAC1 agonist	USP1 inh
O=C(CCc1nc2sc3c(c2c(=O)[nH]1)CCCC3)Nc1cccc(Cl)c1	-6%	1%	5%	?	-7%	-7%
Clc1cccc(CSc2ccc(-c3ccco3)nn2)c1	-1%	62%	13%	-4%	4%	-17%
Cc1cc(NC(=O)c2ccc(Cl)cc2)no1	1%	4µM*	1%	8%	5%	-9%
CC(C)C[C@@H]1CN(CCCC[C@H]2CNC(=O)C(=O)N2CCC2CCCCC2)C(=O)C(=O)N1Cc1ccccc1	-11%	2%	-2%	-15%	-2%	nt
COc1cccc(/C=C/C(=O)NCC2CCCCC2)c1	-7%	53%	7%	26%	4%	-14%
COc1ccc(NC(=O)c2cnn(-c3ccccc3)c2C)cc1OC	0%	4µM*	17%	-7%	8%	-17%
CCC(=O)Nc1nc2cc(OC)ccc2s1	-3%	?	4%	-8%	5%	-11%
Cc1ccc(C)c(CSc2nc(-c3ccccc3F)nc3c2Cc2c(CO)cnc(C)c2O3)c1	nt	nt	nt	nt	nt	-4%
C=CCOc1ccccc1CN(C(=O)CCl)c1ccc2c(c1)OCO2	13µM*	-62%	10%	-19%	-14%	-22%
O=C(NC(=S)Nc1ccc(O)cc1)c1ccccc1Cl	-2%	?	7%	-5%	3%	-18%
Cc1ccsc1C(=O)OCC(=O)N1CCc2ccccc2C1	5%	7.9µM*	5%	-23%	5%	-6%
C#CCOCCOCCOCCNc1nc(N2CCN(C(=O)[C@H](CO)n3cc([C@@H](N)C(C)C)nn3)CC2)nc(N2CCN(C(=O)[C@H](CO)n3cc([C@@H](N)C(C)C)nn3)CC2)n1	8%	23%	5%	-4%	-10%	-30%
COC(=O)[C@]1(Cc2ccccc2)N[C@H](c2ccc(-c3ccccc3)cc2)[C@@H]2C(=O)N(C)C(=O)[C@@H]21	-7%	-36%	13%	-9%	1%	-17%
CC(C)(C)c1ccc(/C=N/NC(=O)C2CCCC2)cc1	-18%	5.6µM*	4%	0%	-3%	-18%
Cc1ccc(NCc2nc3ccccc3n2C)cc1	-1%	62%	-6%	8%	5%	-10%
O=C(COc1ccc(F)cc1)Nc1nccs1	182%	?	35µM*	-8%	-1%	-11%
COc1ccc(N2CCN(C(=O)c3cc(-c4ccc(C)c(F)c4)on3)CC2)cc1	nt	nt	nt	nt	nt	-22%
COc1ccc2c(c1)CSC(c1ccccc1)C2=O (stereo not given)	?	72%	6%	6%	-16%	-26%
CC12CCC(C(=O)Nc3nc4ccc(Br)cc4s3)(OC1=O)C2(C)C (stereo not given)	-13%	8.9µM*	7%	2%	17%	-20%
Cc1cc(C)cc(NC(=O)CSCn2nnc3c(=O)[nH]c(Cc4ccc(F)cc4)nc32)c1	nt	nt	nt	nt	nt	-18%
O=C(CSc1ncccc1C(=O)O)c1cccc(C(F)(F)F)c1	-3%	16µM*	11%	10%	7%	-12%
c1ccc(CCNc2ncnc3c2cnn3-c2ccccc2)cc1	-17%	4.5µM*	21%	-11%	?	-4%
COc1ccc(NC(=O)CCS(=O)(=O)c2nc(-c3cccs3)cc(C(F)(F)F)n2)cc1	nt	nt	nt	nt	nt	-5%
Nc1ccc(O)c2c1C(=O)c1ccccc1C2=O	-6%	?	0%	?	-18%	-22%
Cc1cnc(C(=O)OCc2ccc(Br)cc2F)cn1	-3%	-12%	-1%	9%	9%	-11%
SMILES	EPAC2 antagonist	BRCA1 expr act	EPAC2 ag	EPAC1 antagonist	EPAC1 agonist	USP1 inh
N=C1/C(=C\c2coc3ccccc3c2=O)C(=O)N=C2SC(c3ccncc3)=NN12	28%	-27%	63µM*	-4%	100µM*	28µM*
N#CC1=C(N)SC(N)=C(C#N)C1c1c(Cl)cccc1Cl	1%	-28%	6%	2%	0%	?
CN1CCN(C(=O)c2cc(COc3ccccc3)on2)[C@@H](c2ccccc2)C1	0%	5µM*	8%	-16%	-3%	-16%
COc1ccccc1CCC(=O)OCC(=O)Nc1cc(C)nn1-c1ccccc1	2%	-9%	6%	-11%	100µM*	-22%
CC(C)c1ccc(Nc2nc(CC(=O)O)cs2)cc1	-1%	5µM*	4%	-14%	-14%	-21%
O=C(Nc1ccc(F)c(Cl)c1)N1CCCCCC1	12%	8.9µM*	-1%	2%	7%	-11%
COc1cccc(-c2ccc(-c3noc(-c4ccccc4F)n3)c(OC)n2)c1	14%	10µM*	1%	9%	-1%	-10%
COc1ccc(NC(=O)C2CCCC2)cc1	0%	20%	6%	-10%	3%	-12%
COc1cc2ccccc2cc1C(=O)NC(=S)Nc1ccc(C(=O)O)cc1	-6%	3%	14%	-10%	2%	-15%
O=C(N/N=C/c1c(O)n(Cc2ccccc2)c(=O)c2ccccc12)c1cccnc1	-15%	0%	23%	?	1%	25µM*
N#Cc1cccc(NC(=O)CSc2nnc(C3CC3)n2C2CC2)c1	13%	11%	3%	-3%	-3%	-23%
CC(C)(C)c1ccc(NC(=O)C2=CC=CN3CCS(=O)(=O)N=C23)cc1	-9%	10µM*	0%	0%	-4%	-5%
c1ccc(CSc2nc3ncccn3n2)cc1	5%	2.5µM*	-3%	-5%	3%	-17%
c1ccc(CN2CC[C@@H](Nc3nccn4ccnc34)C2)cc1	9%	0%	10%	1%	-2%	nt
CCCC(=O)Nc1cc(C)c(NC(=O)c2ccco2)cn1	4%	9%	-1%	-1%	-6%	-3%
